# Data published in the supplement of paper PMC11417369.
# The full ranking holds about 25,000 sequences; the median of “ln(normalized median fluorescence intensity)” is about 9.7, and the highest 2% start at about 11. The sample as a whole holds a higher share of the highest values than the screen did.
# System: PfAP2-HC AP2 domain (GST-tagged)
# Assay: gcPBM binding intensity (ln(normalized median fluorescence intensity)); higher = stronger DNA binding
# Summary of the method: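 Each value is the highest Masliner-normalised natural-log median intensity across replicate spots of either orientation of a probe. The probes were primer-extended double-stranded 36-bp intergenic genomic sequences on an Agilent 4 × 180k array, alongside negative controls, exposed for 1 h to GST-tagged P. falciparum DNA-binding domains expressed in E. coli. Bound protein was picked up with Alexa488 anti-GST antibody and scanned at 488 nm.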
row,Sequence,gcPBM binding intensity (ln)
1,ATAATGTAAAATAAATGTACGCAATATATAAAAAAT [XGTACX_site5747],10.1
2,AAGAAATATTTATACACACACACAAACATATATATA [CACACA_site1912],10.5
3,AAATATAAACGGCACACACACAAAAAAAGAAAAAAA [CACACA_site649],11
4,AAAACAAACAGACACACACACATATATATATATATA [CACACA_site3655],10.8
5,ACTGTACTATAAAATACACACATATAAATATAAATA [CACACA_site3009],9.99
6,TTTATTCAAATATAATGTACTTTCTACAAATTCAAT [XGTACX_site8119],9.43
7,CAATCAAATAGACACACACACACCTAAACATAAAAG [CACACA_site7322],11.1
8,TTTTTTTTTTTTTTTTTTTGATTCTTATAAAAATTT [GTGCAC_negctrl_site240],8.56
9,AATATTTAATTCAACACACATACATATTTATTAAAA [CACACA_site2342],9.99
10,CACGCGAACATACATACACACACATATATATATATG [CACACA_site7951],10.1
11,CCTTTAAGCAAAAACACACACACATATATATATATA [CACACA_site348],10
12,TTTCATTTTTTTACATGTACGCAAAAGTGTGTAGTT [XGTACX_site6582],9.78
13,TTTTTGTTATATAAAGTGCAGTGACAAGCAGTTTAA,9.56
14,CATATACATAGACACACACACACATAAATAAATATA [CACACA_site6749],10.4
15,GAAATAATTTCATATACACACATATACATACATACA [CACACA_site1358],9.95
16,AATATTGTTCACAAGGTGCTTTTTATTCATACTAAT,9.8
17,CACCCATACAGACATACACACACATATATATTAATA [CACACA_site8077],10.2
18,AACATTATAAGACACACACACACATATATAAATATA [CACACA_site6622],11.2
19,TATATATACAGACACATACACACAAATAAAAAAACA [CACACA_site3413],10.3
20,TTTTTTCTTTTTATGTGTACTTATTTTATTTAATAA [XGTACX_site1080],9.76
21,TAATTTTTTTTAAACACACACATTACATTCAAAAAT [CACACA_site127],10.1
22,CAAAATAAAAATAACACACACATTTATTTATATACA [CACACA_site6679],10.1
23,CAAAAGAAGGTAAACACACACACACCCATACAAAAA [CACACA_site3765],10.7

row,Sequence,gcPBM binding intensity (ln)
1,ATGTGTATATGTTAATGTACAAATTTTGAAAATGCC [XGTACX_site2685],9.86
2,CACGCATACGGACACACACACACACCGATATATATA [CACACA_site4521],11
3,CATAAAAATTGAAGCACACACACAAAAGAAATACAA [CACACA_site1112],10.7
4,TTATATATTTTTAGGTGTACTTTTTTTTTTTTTTTT [XGTACX_site8164],9.54
5,ATATACAAAGGATTAACACACATATTATTATAGATA [CACACA_site6966],9.87
6,GGAATAATATAAAACACACACATAAATATAAATATA [CACACA_site3376],10.7
7,ATATATATAAAACACACACACAAAAAAAATAAAGAC [CACACA_site117],11.2
8,ATATCATTAAAAGGATGTACATATGTGTATACAATA [XGTACX_site871],9.84
9,AAAAGATAATTATGCACACACACACCCCCACCCAAC [CACACA_site2570],10.9
10,TATTAAACTGGACACACACACACACCCATATATAAA [CACACA_site4579],11.2
11,GAATATTAAACAAACACACACACATATATATATATA [CACACA_site3382],10.7
12,AATATATGTATATCCACACACATATATATATATATA [CACACA_site1633],9.96
13,TTTTTAATTAACTTTGTAAACTTATATATATATATA [TGCATGCA_negctrl_site311],9.6
14,CGCATACACGGACACACACACACATATATATATATA [CACACA_site4520],10.9
15,ACTTGTAAGAAACACACACACACACCCATATATATA [CACACA_site796],11.5
16,AGAGCATAATAAAACACACACATACATACCTATATA [CACACA_site6566],10.9
17,TACACCCACCCACATACACACACATACACATATATA [CACACA_site8503],10.8
18,AAGGTGGAAACAATTACACACACACTAATAAAAAAA [CACACA_site9051],10.8
19,TACATGAATATATAAAGAAAAAAAAAAAAACACACA [XGTACX_negctrl_site350],9.79
20,TAAAAAAAAAAAAAAACACACATATAAATATTTATA [CACACA_site6702],9.61
21,AATAACCACGGACACACACACATATATATATATATA [CACACA_site5873],10.9
22,AAAAAACACAGACATACACACAAAAAGGTTATAAAT [CACACA_site4222],10.2
23,TAAAGGCAAACAAACACACACACATATATACCTATA [CACACA_site7078],10.6

row,Sequence,gcPBM binding intensity (ln)
1,CATACATAGATATATACACACATACCTATAAATACA [CACACA_site6513],10.2
2,ATATAGTAAAATTATACACACATGAATTTTCCCATA [CACACA_site3113],9.81
3,TTTTTTATATATGTGTGTGTGTGTGTGTCAAGTTTA [GTGCAC_negctrl_site460],11.1
4,AATATAATGCAATATACACACATATATTTCTCTTTT [CACACA_site7276],9.94
5,TTATTGTAAATATATGCATGTGCAAAATGAAAAAAA [TGCATGCA_site399],9.69
6,CACAAACACCCAAACACACACACACCGACATACATA [CACACA_site4410],11.1
7,AATAAAAAGAAACACACACACACACCCATATATATA [CACACA_site3589],11.5
8,TTTTTTTTTCTCCATACACACTTGATAAAACTTTTT [CACACA_site4512],9.64
9,TGCAAGGAACAACACACACACACATAAATGTATATA [CACACA_site8149],11.4
10,ATAAAATACATATAAACACACATATAAACCGACATA [CACACA_site2477],10.1
11,ACCATATAAATAAACACACACACACCCATATATATA [CACACA_site2321],10.6
12,CATACATACAAACACACACACATATATATATATATA [CACACA_site43],10.2
13,AAATAAATGAAACACACACACACAAAAAAAAAAAAC [CACACA_site2625],10.9
14,ATTTTTTCTTTTTTTTTTCCGTTTTTTTGGACATTT [CACACA_negctrl_site1174],9.75
15,TTTTATTTCAATCCACAAGGGATAAAATAAAGTTTT [CACACA_negctrl_site699],9.3
16,CATACACCCGGACACACACACACACCCATATATAAT [CACACA_site4494],10.5
17,AAAAAAAAAAAAAACACACACACAAAAAAAAATATA [CACACA_site1104],11.3
18,TACCCACTAAAATACACACACACACCCACATATATA [CACACA_site6141],10.4
19,AAAAATTTTTTTTCATTTGTTTTTATTCCGTAAAAA [CACACA_negctrl_site1217],9.17
20,TCATTTTACAGATGTGCATGTGAATCAATCTATTTA [TGCATGCA_site787],9.56
21,CATACATAGAAACACACACACACACCCACCCACAAA [CACACA_site494],10.6
22,TTTTCTAAAGTAAGTTAAGATATGCAAAAAAAAGAA [GTGCAC_negctrl_site242],9.62
23,ACTTCAAAAAAAAAAAAATATATATATATATATTAT [GTGCAC_negctrl_site158],9.33

row,Sequence,gcPBM binding intensity (ln)
1,GTATATATTTAAACACGTACACAAAACCCAAAAAAT [XGTACX_site8110],9.95
2,AACACCCACAGACACACACACAAAAATGATTAAAAA [CACACA_site2433],10.9
3,TTTTTTTCTTTTCAAACACACAATTGGTATATATTA [CACACA_site3320],9.81
4,CATACACAGAAACACACACACATATATACATATATA [CACACA_site1094],10.4
5,GGCATACACAGACACACACACACACCCACATATATA [CACACA_site591],11.2
6,GTATAATTGGAAATTACACACCTTAGAATGTAACAT [CACACA_site4059],9.68
7,AATACAATTTATAACACACACACAAGAATACCTATA [CACACA_site6705],11.1
8,CATACATACAGACACACACACATATTTATATTTATA [CACACA_site6172],11.3
9,AAAAATAAAAGGTGTGCACACAAAAATATATATATA [CACACA_site8507],10.5
10,TATAAATACATCCTATACTTCTCTTTTACAGTTTTA [CACACA_negctrl_site1283],9.62
11,TACATAAATTAAAACACACACACACTAAAAAAAAAA [CACACA_site7130],10.5
12,TGAACACCCACAAATACACACAAAAAAAATAAATAA [CACACA_site248],10.6
13,AAGTAAAAAAATAGCACACACACAAAAACACAGACA [CACACA_site4839],10.7
14,AATAAAAAAAAATGCACACATATATATATATATATA [CACACA_site2421],9.71
15,ATATAAAGAAATTAATTTTTCAACAATAAAAATATA [CACACA_negctrl_site1262],9.35
16,ACGTTAAAAACAAGTTGTACACAATAAATTATTCTT [XGTACX_site6321],9.75
17,CATATACACGAACACACACACATATATATATATATA [CACACA_site4437],10.5
18,TATTCCCCCCAACACACACACACACCGACATACCAC [CACACA_site8723],11.5
19,AAAAAAAAAAAAAATACACACACACCGATATATATA [CACACA_site8142],10.6
20,GTAAGTTTGAATACACGTACAAATTTATTAAAGTCC [XGTACX_site6722],9.72
